Source: PubChem (National Center for Advancing Translational Sciences (NCATS))
A selection: hits, their analogues and other compounds. The true share with any hit is near 11%.
HCV inh – qHTS Assay for Inhibitors of Hepatitis C Virus (HCV). Potency, µM (titrated, usually from 41.8 µM), without a hit: at the highest dose activity change, negative = inhibition, usual class: inhibitors. 3.4% of 340,000 active. AID 651820, 2012. Huh7.5.1 HCVcc-Cre infection, luciferase reporter, 44 h; note: % is set by controls: 0 for no effect and ±100 for the full control effect
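Cells (1,000/well) were plated 4 h before compound, then infected with HCVcc-Cre virus (~0.5 moi). After 44 h further culture, infection was read as luciferase luminescence following a 15 min substrate incubation at room temperature.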
Pf growth 48h – Primary qHTS for delayed death inhibitors of the malarial parasite plastid, 48 hour incubation; P. falciparum luciferase growth in erythrocytes, 48 h; Potency, µM (titrated, usually from 28.7 µM), inactives show at the top dose activity change, negative = inhibition, actives largely listed as inhibitors; 5.9% of 310,000 active; note: % is set by controls: 0 for no effect and ±100 for the full control effect
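Firefly luciferase activity from engineered P. falciparum reports growth; inhibitors lower the luminescent signal. Cultures contained 2% hematocrit erythrocytes at 0.1% final parasitemia.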
Pf growth 96h – Primary qHTS for delayed death inhibitors of the malarial parasite plastid, 96 hour incubation; P. falciparum luciferase reporter growth, 96 h; Potency, µM (titrated, usually from 28.7 µM), inactives show top-dose activity change, negative = inhibition, usual class: inhibitors; 6.9% of 320,000 active; note: % is set by controls: 0 for no effect and ±100 for the full control effect
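Readout is luminescence from an integrated firefly luciferase in P. falciparum. Red cells, 2% hematocrit and 0.05% parasitemia final, were cultured with compound through two parasite generations (96 hours) at 37 C, 5% CO2.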
NS1 function inh – qHTS Assay for Inhibitors of Influenza NS1 Protein Function. 0.4% of 270,000 active. Potency, µM (highest dose often 46.1 µM), without a hit: top-dose activity, positive = more growth. AID 2326, 2010; calls by dose curve; note: actives are rising curves; nearly all actives have a fitted effect of over 50% in size
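Compounds were scored for reversing the slow growth caused by influenza A NS1 in S. cerevisiae, measured by optical density at 600 nm. Assay medium contained 2% galactose at pH 6.0; NS1-free yeast of the same strain were the positive control.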
Vaccinia mCherry – qHTS for Stage-Specific Inhibitors of Vaccinia Orthopoxvirus: mCherry Reporter Primary qHTS | Vaccinia virus mCherry reporter infection, fluorescence | AID 720579, 2013 | Potency, µM (doses to about 36.5 µM), for inactives: at the top dose activity change, negative = inhibition, most hits filed as inhibitors | 0.63% of 310,000 active; calls by dose curve; tested in A549 cells; note: % is set by controls: 0 for no effect and ±100 for the full control effect; nearly all actives have a fitted effect of over 35% in size
Vaccinia Venus – qHTS for Stage-Specific Inhibitors of Vaccinia Orthopoxvirus: Venus Reporter Primary qHTS; Vaccinia virus Venus reporter expression, fluorescence; Potency, µM (series often up to 36.5 µM), for inactives: top-dose activity change, negative = inhibition, hits mostly inhibitors; 0.46% of 330,000 active; calls by dose curve; tested in A549 cells; note: % is set by controls: 0 for no effect and ±100 for the full control effect; nearly all actives have a fitted effect of over 30% in size
* hit, by the source's call; i = inactive; ? = inconclusive; · = no result shown; [ ] = another dose, or the depositor's remark. Unless noted, calls come from the whole dose curve; as a rule, active = well fitted inhibition curve with a large enough effect; inconclusive = small, poorly fitted or top-dose-only effect, or another doubt; inactive = no such curve, though single readings can be large or run the other way. Potency is the fitted concentration of half-maximal effect.

SMILES	HCV inh	Pf growth 48h	Pf growth 96h	NS1 function inh	Vaccinia mCherry	Vaccinia Venus
O=C(CCS(=O)(=O)c1ccc(Br)s1)NC1CCCC1	-3%	·	-52%	2%	·	·
CCOc1ccc(CNC(=O)c2ccc3c(c2)nc2n3CCOC2)cc1OC	·	·	·	·	-11%	-8%
CC(C)NC(=O)CCS(=O)(=O)c1ccc(Br)s1	0%	38%	0.47µM*	-5%	·	·
CCCCn1c(N)c(N(CCC(C)C)C(=O)COC(=O)c2ccco2)c(=O)[nH]c1=O	13%	-2%	-12%	15%	-9%	-12%
Cc1cc(=O)[nH]c(SCc2ccccc2)n1	8%	12µM*	3%	10%	i	-15%
Cc1nnc(NC(=O)c2cccc(S(=O)(=O)N3CCN(C)CC3)c2)s1	10%	-16%	14%	·	-13%	-6%
CCCn1nc(NC(=O)COC)c2cc3cccc(C)c3nc21	11µM*	-1%	15%	1%	-16%	-23%
Cc1ccc(-n2nc3ccc(NC(=O)c4ccc5c(c4)OCO5)cc3n2)cc1	-3%	49%	82%	11%	·	·
CCOC(=O)/C=C1\SCC(=O)N1CC(=O)NCCOC	-7%	-10%	5%	·	-11%	-2%
Cc1noc(/C=C/c2ccco2)c1S(=O)(=O)N1CCC(C(=O)N(C)Cc2ccccc2)CC1	?	1.9µM*	8%	7%	·	·
CCC1CN(S(=O)(=O)c2cc(-c3onc(C)c3C)ccc2C)c2cc(Cl)ccc2O1 (stereo not given)	·	·	·	·	-18%	-11%
O=C(c1cc(COc2cccc(C(F)(F)F)c2)on1)N1CCC(c2ccncc2)CC1	?	6%	?	-2%	·	·
CCOP(=O)(OCC)C1(O)C(=O)Nc2ccccc21 (stereo not given)	1%	-6%	?	9%	-12%	0%
Cc1cc(C)c2cc(C#N)c(N3CCCN(C(=S)NCCCN(C)C)CC3)nc2c1	11µM*	-45%	10µM*	0%	i	-28%
COc1ccc(-c2noc(Cn3c(=O)c4ccccc4n(CC(=O)Nc4cccc(C(F)(F)F)c4)c3=O)n2)cc1	·	·	·	·	-10%	-20%
COc1cccc(OCc2cc(C(=O)N3CCC(c4ccncc4)CC3)no2)c1	10µM*	6%	-26%	-15%	-25%	-12%
CC(=O)Nc1ccc(S(=O)(=O)n2nc(-c3ccc(C)cc3)nc2N)cc1	?	-14%	1.7µM*	-1%	-26%	-21%
O=C(CN(Cc1cccs1)C(=O)CSc1nnc(COc2ccccc2)o1)NC1CCCCC1	-10%	13µM*	8%	6%	·	-11%
CCC(C)C(=O)Nc1nc(C)c(-c2csc(Nc3cc(Cl)ccc3OC)n2)s1 (stereo not given)	?	10µM*	15µM*	?	-19%	-22%
Cc1cccc(OCCNc2cc(N3CCOCC3)ccc2[N+](=O)[O-])c1	10µM*	?	?	-12%	?	?
CN1[C@@H]2CC[C@H]1CC(OC1c3ccccc3CCc3ccccc31)C2 (stereo not given in full)	1.3µM*	4.7µM*	?	·	-15%	-24%
COc1ccc2cc3c(N)nn(C(=O)Cc4ccccc4OC)c3nc2c1	?	·	57%	-29%	-18%	-20%
O=C(/C=C/c1cccs1)N1CCC2(CC1)Oc1ccc(F)cc1C(=O)C21CC(c2ccccc2)=NO1 (stereo not given)	-10%	10µM*	9.3µM*	9%	5%	-24%
N=c1c(C(=O)NCc2ccccc2)cc2c(=O)n3ccccc3nc2n1CCCN1CCOCC1	?	5.9µM*	-14%	-12%	-13%	-1%
COCCNC(=O)C(c1ccc(C)o1)N(C(=O)c1snc(C(N)=O)c1N)c1ccc(C)cc1 (stereo not given)	11%	?	·	-33%	-2%	-18%
SMILES	HCV inh	Pf growth 48h	Pf growth 96h	NS1 function inh	Vaccinia mCherry	Vaccinia Venus
O=c1c(Cl)c(Cl)cnn1Cc1ccccc1Cl	2.8µM*	-1%	?	?	?	?
CCOC(=O)c1c(NC(=O)C(=O)N/N=C(\C)c2ccc(OC)cc2)sc2c1CCCCC2	3%	21%	25%	13%	i	-6%
OCCCN1CCN(CCOc2ccccc2-c2ccccc2)CC1	-26%	?	10µM*	1%	i	-9%
Cc1cccc(NS(=O)(=O)c2cc3c(cc2C)n(C)c(=O)c(=O)n3C)c1	-7%	?	13µM*	12%	-20%	-17%
COc1cccc(-c2cc(C(F)(F)F)n3ncc(C(=O)N4CCc5ccccc5C4)c3n2)c1	?	?	43%	3%	i	-2%
COC(=O)CCC/C=C1/SCC(NC(=O)c2ccccc2)C1=O (stereo not given)	11%	·	9.3µM*	?	-5%	10%
CCOC(=O)c1cnc2c(OC)cccc2c1N1CCN(c2ccc(OC)cc2)CC1	?	12µM*	9%	?	?	-28%
Cc1ccc2c(CC(=O)NCC(=O)Nc3c(C)cccc3C)coc2c1	?	?	35%	·	i	-8%
Cc1nn(CCS(=O)(=O)c2ccc(Cl)cc2)c(C)c1Br	27%	?	24%	0%	i	-18%
CCOC(=O)c1c(C)n(CCO)c2ccc(O)cc12	-4%	-2%	·	5%	·	·
Cc1cc(C)cc(N(CC(=O)Nc2ccccc2)C2=NC3CS(=O)(=O)CC3S2)c1 (stereo not given)	-16%	0%	25%	-7%	-3%	-11%
Cc1noc2nc(-c3cccs3)cc(-c3nnc4n3CCCCC4)c12	·	16%	12µM*	-7%	·	·
CCN1CCN(C(=O)c2ccc(OC3CCN(CCc4ccccc4)CC3)cc2)[C@@H](C)C1=O	0%	?	3.7µM*	4%	-10%	-11%
COc1ccc2ccc(O)c(CN3CC=C(c4ccccc4)CC3)c2c1	-15%	1.7µM*	?	·	-14%	-9%
O=C1/C(=C/c2cccs2)NC(=S)N1C1CC1	-15%	14%	35%	-11%	i	-13%
Cc1cc(C)c(C)c(S(=O)(=O)Nc2ccc3cn[nH]c3c2)c1C	13µM*	?	?	·	·	·
Cc1ccc(C)c(NC(=O)CNC(=O)N2CC(=O)Nc3ccccc32)c1	18%	32%	40%	4%	i	-11%
S=C(NCCc1ccccc1)N/N=C/c1cccs1	-15%	·	·	·	·	·
